From PubChem BioAssay AID1259343 (VanderVen Lab, College of Veterinary Medicine, Cornell …, 2017) come the findings set out here.

Broadly, the inhibition is the relative decrease from the control value, in per cent.

About 2,900 (47%) of roughly 6,200 compounds were called active. So high a share suggests a set chosen from earlier hits. This is one part of the list. A number with no mark means an inactive call. No stated cut-off is given here; in the data, active means inhibition above about 50%; inactive means the rest.

A short description of this experiment: Mycobacterium tuberculosis growth inhibition, primary screen (AID 1259343). As to conditions: inhibition: at 10 µM, stronger effect = higher value; outcome: 10 uM.
With `O=c1ccc(-c2ccco2)nn1Cc1cccc2ccccc12`, the inhibition was 37%.

For the compound `CC(C)Oc1ccc(CNC(=O)c2ccco2)cc1F`, the inhibition is 99.8% (active).

With `Cc1cc(=O)[nH]c(-n2nc(C)cc2NC(=O)c2ccc(-c3ccccc3)cc2)n1`, the inhibition was 100% (active).

`CCOc1ccc(NC(=O)c2ccc(Cl)o2)cc1`: the inhibition was 17%.

In the case of `O=S(=O)(Nc1ccc(Br)cc1F)c1ccc(Cl)c(C(F)(F)F)c1`, the inhibition is 88.3% (active).

In the case of `COc1ccc(-c2nnn(CC(=O)Nc3ccc(C)c(F)c3)n2)cc1OC`, the inhibition is 86.6% (active).

With `c1cc2c(c(-c3cccc4[nH]ccc34)c1)CCNC2`, the inhibition was 73.2% (active).

With `Cc1ccc(OCc2ccc(C(F)(F)F)cc2)c(CO)n1`, the inhibition was 59.9% (active).

As to `CC(NS(=O)(=O)Cc1cccc(C(F)(F)F)c1)c1cccc(Br)c1` (stereo not given), the inhibition was 25.3%.

For the compound `CC(NC(=O)c1ccc(Cl)o1)c1ccc(C(F)(F)F)cc1` (stereo not given), the inhibition is 85.3% (active).

As to `O=C(COc1ccccc1)NN=Cc1ccc(Br)cc1`, the inhibition was 89.4% (active).

Take `COc1cccc(CN2N=NC3C(=O)N(c4ccc(OC)c(Cl)c4)C(=O)C32)c1` (stereo not given): the inhibition was 102% (active).

Take `Nc1ncc(Cc2ccc(Cl)cc2F)s1`: the inhibition was 35.3%.

For the compound `Clc1cccc(N2CCN(C3CCCN(Cc4ccc5nsnc5c4)C3)CC2)c1` (stereo not given), the inhibition is 75.5% (active).

Consider `COC(=O)c1ccc(CN(Cc2sccc2C)C2CC2)o1`, for which the inhibition was 98.5% (active).

As for `C=C1C2CC[C@@]3(C)[C@H](c4ccoc4)OC(=O)C[C@]13O[C@H]1CC(O)C(C)(C)C(CC(=O)OC)[C@@]21C` (stereo not given in full), the inhibition is 79.9% (active).

Regarding `O=S(=O)(Nc1ccc(F)c(Cl)c1)c1ccc(Cl)s1`, the inhibition was 52.7% (active).

As to `Cn1c(-c2ccccc2)nnc1C(C#N)C(=O)C1CC=CCC1` (stereo not given), the inhibition was 93.3% (active).

With `O=C(C=Cc1ccco1)NCc1ccc(F)cc1`, the inhibition is 72.3% (active).

Turning to `Cc1ccc(OCCN(C)C(=O)CCc2nnc(CCc3c[nH]c4ccccc34)o2)cc1`, the inhibition was 44.4%.

Consider `CC(=NNC(=O)c1cc(-c2cccc3ccccc23)n[nH]1)c1ccccc1O`, for which the inhibition is 41.3%.

In the case of `c1nc(NC23CC4CC(CC(C4)C2)C3)c2ccsc2n1`, the inhibition was -13.2%.

As to `CCCCn1c(O)c(C=Nc2ccccc2C(=O)O)c(C)c(C#N)c1=O`, the inhibition was -10.6%.

Consider `Cc1cc(=O)[nH]c(NN=Cc2c3ccccc3cc3ccccc23)n1`, for which the inhibition was 49.1%.

As to `NC(CCc1ccccc1)c1csc(Nc2nncc3ccccc23)n1` (stereo not given), the inhibition is 81% (active).

As to `COc1ccc(C(=O)c2ccc(O)cc2)c(O)c1O`, the inhibition is 55.4% (active).

`Cc1cc(N2CCNCC2)nc(-c2cccc(C(F)(F)F)c2)n1`: the inhibition is 94.4% (active).

Consider `COc1cccc(OCc2nc(-c3ccc(Br)o3)no2)c1`, for which the inhibition was 93.8% (active).

With `C#CCOc1cccc(NC(=O)CSC2CCS(=O)(=O)C2)c1` (stereo not given), the inhibition was 84.6% (active).

Turning to `O=[N+]([O-])c1cc(S(=O)(=O)C(F)(F)F)ccc1N1CCN(c2ccccc2F)CC1`, the inhibition was 24.3%.

As to `COc1ccc2c(c1OC)C(=O)OC2Nc1ccc(I)cc1` (stereo not given), the inhibition was 72.8% (active).

`Nc1cc(S(=O)(=O)Nc2ccc(Br)cc2)ccc1Cl`: the inhibition is 30%.

Regarding `CC(C)c1cc(C(=O)N2CCOC(CCc3ccccc3)C2)no1` (stereo not given), the inhibition is 56.6% (active).

In the case of `COc1ccc(-c2nc(-c3ccccc3F)cs2)cc1OC`, the inhibition was 12.5%.

Consider `Fc1ccc(C2CCCN2Cc2nc(-c3ccc4c(c3)OCO4)no2)cc1` (stereo not given), for which the inhibition was 62.2% (active).

In the case of `CC(=O)c1cccc(CN2CCC(C(=O)Nc3ccc(-c4cccc(C)c4)cc3)CC2)c1`, the inhibition is 86.5% (active).

As for `CCOCCCNC(=O)NC(=O)CSc1nnc(Nc2ccc(C)cc2)s1`, the inhibition is 83% (active).

For `CC1NC(=S)N(CCc2nc(C(C)(C)C)cs2)C1=O` (stereo not given), the inhibition was 12.2%.

For the compound `O=C1OC(c2ccc(Cl)cc2)=NC1=Cc1ccc2c(c1)OCO2`, the inhibition is 15.6%.

`O=C1NC(=S)SC1=Cc1cccc(C(F)(F)F)c1`: the inhibition is 14.4%.

For `c1ccc(-c2nc(-c3ccc4c(c3)OCO4)cs2)cc1`, the inhibition is -16.4%.

For the compound `Cc1nn(C)cc1CN(C)C(=O)c1cccc(Cl)c1`, the inhibition is 101% (active).

As to `O=S(=O)(Nc1ccc(OC(F)F)c(Cl)c1)c1ccc(F)c(Cl)c1`, the inhibition was -3.78%.

Turning to `C=CCNc1nc(-c2cc(F)ccc2F)cs1`, the inhibition was 45.9%.

Turning to `O=S(=O)(NC1CCCc2ccccc21)c1ccc(Br)cc1` (stereo not given), the inhibition is 10.2%.

As for `COc1cc(C(=O)NS(=O)(=O)c2ccc(C#N)cc2)ccc1C`, the inhibition was 21.9%.

As to `Cc1ccccc1CN1CCN(c2ccc(S(=O)(=O)C(F)F)cc2)CC1`, the inhibition was 27.6%.

In the case of `N#CC(=Cc1cccc2ccccc12)c1nc(C2CC2)cs1`, the inhibition is 96.1% (active).

Turning to `O=S(=O)(NC1CCc2cc(F)ccc21)c1ccc2c(c1)CCC2` (stereo not given), the inhibition was 10.6%.

Consider `CN(C(=O)CSc1nc2sc3c(c2c(=O)n1C)CCCC3)C1CCCCC1`, for which the inhibition is 18.9%.

Consider `CCN(Cc1ccccc1)C(=O)c1ccc(-c2ccccc2)nc1N1CCOCC1`, for which the inhibition is 20.4%.

As to `O=C(Nc1ccc(-c2ccccc2)cc1)C1CC=CCC1C(=O)N1CCc2c([nH]c3ccccc23)C1` (stereo not given), the inhibition is 91% (active).

Turning to `COc1ccccc1CNc1nccn(-c2cccc(C)c2)c1=O`, the inhibition was 12.8%.

Consider `Cc1cc2ncn(Cc3ccc(C(C)C)cc3)c2cc1C`, for which the inhibition was -9.75%.

As for `Cc1nn2c(NCCCN(C)C)cc(-c3ccccc3)nc2c1-c1ccccc1`, the inhibition was -0.28%.

Turning to `Nc1[nH]c(N=Nc2nc3c(s2)CCCC3)c2ccccc12`, the inhibition is -27.1%.

As to `CCCCc1nnc(NC(=O)C2Cc3ccccc3S2)s1` (stereo not given), the inhibition was 54.4% (active).

For `CC(C)(C)OC(=O)NCC1CCCCN1C(=O)c1cc(-c2ccccc2F)on1` (stereo not given), the inhibition is 14%.

For the compound `Cc1ccc(NC(=O)CC(=O)N2CCC(C(O)CC(C)C)CC2)cc1Cl` (stereo not given), the inhibition is 88.3% (active).

Take `CCOc1cc(C2=NN(c3ccc(C)cc3)C(=O)CC2)ccc1O`: the inhibition is 6.87%.

Turning to `OC[C@@H](O)CN(CCC(F)(F)F)c1nc(-c2ccccn2)nc2c1CCC2`, the inhibition was -1.45%.

Regarding `CCCOC(=NCCCN(C)C)NC(=O)c1ccc(Cl)c(Cl)c1`, the inhibition is 43.6%.

Turning to `CN(Cc1cc(-c2ccncc2)no1)Cc1ccc(Cl)s1`, the inhibition is 54.1% (active).

Turning to `CCN(CC)S(=O)(=O)c1cccc(S(=O)(=O)c2ccc(Cl)c(Cl)c2)c1`, the inhibition was 1.03%.

Take `COc1cccc(Nc2nc(C(N)C3CCCCC3)cs2)n1` (stereo not given): the inhibition is 86.2% (active).
